Here are results for five molecules from PubChem BioAssay.

Assay [1] can be described thus: inhibitors of TNFa-induced NFkB p65 translocation, primary screen, imaging, HUVEC, MLSMR starter and 10KST1 sets (AID 438;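 active means inhibition above 20% together with a positive visual image hit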;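 further: compound added about 3h40 before a 20 min TNFalpha stimulation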;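 on inhibition: signal is the nuclear over cytoplasmic p65 intensity ratio per well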). The following applies: HUVEC TNFa-induced p65 nuclear translocation; cell count: measured here: nuclei count (cytotoxicity indicator), at 2.08 µM; inhibition: at 2 µM, stronger effect = higher value, 0% TNFa-plus-vehicle, 100% no-TNFa wells.
Assay [2] can be described thus: reduction of polyQ htt aggregates in cells – imaging, exon1htt(103Q)mCFP cells, high-content imaging, primary screen (AID 483;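 active means visual image review flags a hit and inhibition of aggregation exceeds 20%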;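 further: compound exposure lasted 3 days before fixation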;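 on nuclei count: percent of the per-plate median nuclei count of sample wells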). The following applies: exon1htt(103Q)mCFP cell line, aggregate imaging, at 2 µM; inhibition of aggregation: stronger effect = higher value; nuclei count: measured here: cell count, toxicity.
Assay [3] is described as follows: endothelial E-selectin expression blockers – imaging, HUVEC, immunofluorescence, MLSMR starter and 10KST1 sets, primary screen (AID 487;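 active means visually confirmed hit in the image check and inhibition above 20%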;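 on inhibition: signal is fraction of cell area covered by stained E-selectin grains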;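 on nuclei count: 100% = median nuclei count of all wells on the same plate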). The following applies: HUVEC TNFalpha-induced E-selectin immunofluorescence imaging, at 2 µM; inhibition: stronger effect = higher value; nuclei count: measured here: cell number, toxicity.
Assay [4] in a line: Primary imaging screen for DUSP6 inhibitors that restore phospho-Erk in transfected HeLa cells, chemical complementation (AID 609;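 active means compounds giving at least 50% inhibition in the cell-based MKP-3 phosphatase rescue imaging test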;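 on inhibition: phospho-Erk level distribution per well compared with pooled transfected vehicle control wells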). The following applies: HeLa MKP-3 transfected, phospho-Erk imaging KS statistic, at 10 µM, cells stimulated with TPA for 15 min.
The target in assay [5] is Dual specificity protein phosphatase 6 (Homo sapiens) (UniProt Q16828). The description is as above. The following applies: HeLa MKP-3 transfected, phospho-Erk imaging KS statistic; at 10 µM; stronger effect = higher value; cells stimulated with TPA for 15 min.
The target of assay [6] is Voltage-gated potassium channel subunit beta-2 (Rattus norvegicus) (UniProt P62483). The assay is described as follows: inhibitors of rat Kvbeta2 reductase activity – biochemical, NADPH fluorescence, primary screen (AID 622;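 active means fluorescence slope higher than the sample average by over 3 SD, cut at about -0.22 in these data, passing the limit was not always enough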;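 further: slope of raw intensity against log time taken from 70 to 1610 s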). The following applies: recombinant KvBeta, 4-cyanobenzaldehyde reduction, at 10 µM, stronger effect = higher value.
For assay [7] the target is unchanged. The assay is described as follows: enhancers of rat Kvbeta2 NADPH turnover – biochemical, NADPH fluorescence, primary screen (AID 623;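 active means NADPH fluorescence slope more negative than the mean of all samples by about 3 SD, 99.7% confidence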;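 further: fluorescence intensity change per second fitted from 20 to 320 s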). The note with it: Recombinant KvBeta, NADPH fluorescence decrease slope, 10 min; at 10 µM; stronger effect = lower value.
Assay [8] has as its target Alpha-2C adrenergic receptor (Homo sapiens) (UniProt P18825). The assay is described as follows: compounds altering alpha2C-coupled GIRK flux – cell-based, HEK293 alpha2C/GIRK1/2, thallium flux, primary screen (AID 624;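 active means fluorescence slope after compound addition differing from the mean of all screened samples at 99.7% confidence, in either direction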;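 further: slope of fluorescence ratio to pre-addition baseline per second over 15 to 24 s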). The note with it: thallium flux BTC fluorescence, at 10 µM, actives lie on both sides.
Assay [9] is described as follows: inhibitors of larval lipid processing in zebrafish, primary screen, whole organism, PED6 fluorescence, gall bladder and intestine (AID 686;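 active means a full or partial loss of lipid-probe fluorescence in the fish gall bladder, intestine or both, judged by eye; inactive means no fluorescence loss, or compound toxic to the fish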;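 further: larvae 5 to 7 days old with five fish per well; signal comes from phospholipase A2 cleavage of quenched PED6 carried via bile; overnight exposure to compound and PED6 before scoring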). The following applies: Zebrafish larvae PED6 lipid processing, fluorescence scoring; screened at 20 µM (by protocol).
Assay [10] is described as follows: loss of swimming-algae plug formation – whole organism, Chlamydomonas reinhardtii, WT vs cilia-less mutant, absorbance, 96-well, primary screen (AID 463189).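 Further: 0% = wild type cc124 cells in DMSO and 100% = ciliumless bld1 mutant cells.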 The note with it: Chlamydomonas reinhardtii gravitaxis, OD600 absorbance, 2 days; at 10 µM; stronger effect = higher value.
The nature of assay [11]: blockers of RIG-like receptor reporter activation – cell-based, Sendai virus stimulus, luciferase, 10K MLSCN set, TLR/RLR signaling modifier project, primary screen (AID 602276;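 active means inhibition at or above 50% at 10 µM; inactive means inhibition below 50%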;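 further: firefly luciferase from ISG56 promoter only with Renilla not read in this screen; 0% = Sendai virus plus DMSO and 100% = medium plus DMSO without virus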). The note with it: HEK293 RL24 IRF3 luciferase reporter, at 10 µM, stronger effect = higher value. In general terms: Reporter assays use an easily measured gene product as a stand-in for the process of interest.

Assay [12] is described as follows: TLR3 IRF3 reporter activation blockers – cell-based, poly I:C stimulus, luciferase, 10K MLSCN set, primary screen (AID 602277;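 active means inhibition of the reporter signal at or above 50%; inactive means inhibition below 50%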). The following applies: HEK293-TLR3 RL24 IRF3 luciferase reporter, at 10 µM, stronger effect = higher value.
The mark [13] stands for this setting: measured here: cell density z-score.
The mark [14] stands for this setting: measured here: nuclear c-Myc green intensity z-score.
[15] abbreviates: measured here: nuclear pErk red intensity z-score, stronger effect = higher value.

Where “and” joins values, the source holds several entries; their conditions need not be identical. Identical values can stand only once. Calls of active or inactive are those of the source.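 How the source made its calls, unless noted: active means inhibition at or above 50% relative to wild type and mutant plate controls; inactive means inhibition below 50%.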

Sequence of Dual specificity protein phosphatase 6 (Homo sapiens) (Q16828 whole entry, looked up): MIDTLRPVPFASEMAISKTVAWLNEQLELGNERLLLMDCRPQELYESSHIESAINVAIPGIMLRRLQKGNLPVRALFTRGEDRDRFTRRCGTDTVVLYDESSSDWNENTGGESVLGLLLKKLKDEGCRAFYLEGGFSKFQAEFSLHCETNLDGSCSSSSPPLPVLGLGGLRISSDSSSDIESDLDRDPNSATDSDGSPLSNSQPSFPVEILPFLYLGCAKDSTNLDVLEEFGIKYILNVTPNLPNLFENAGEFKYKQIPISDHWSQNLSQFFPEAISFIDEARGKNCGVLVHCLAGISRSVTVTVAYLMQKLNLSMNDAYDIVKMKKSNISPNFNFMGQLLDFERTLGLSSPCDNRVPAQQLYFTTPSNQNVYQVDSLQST
Sequence of Alpha-2C adrenergic receptor (Homo sapiens) (P18825 whole entry, looked up): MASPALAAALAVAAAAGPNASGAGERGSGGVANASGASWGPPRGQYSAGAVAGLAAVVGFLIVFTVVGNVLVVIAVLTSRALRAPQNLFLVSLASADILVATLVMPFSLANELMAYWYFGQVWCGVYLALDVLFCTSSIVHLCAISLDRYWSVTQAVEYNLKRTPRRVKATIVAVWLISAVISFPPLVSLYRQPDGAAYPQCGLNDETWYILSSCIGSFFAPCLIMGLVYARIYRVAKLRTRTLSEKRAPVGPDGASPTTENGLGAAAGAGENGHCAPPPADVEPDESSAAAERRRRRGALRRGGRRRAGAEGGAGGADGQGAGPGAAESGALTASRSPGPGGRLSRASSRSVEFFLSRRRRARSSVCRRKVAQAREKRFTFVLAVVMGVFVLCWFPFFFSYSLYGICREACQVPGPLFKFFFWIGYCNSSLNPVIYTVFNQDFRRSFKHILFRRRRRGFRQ
Sequence of Voltage-gated potassium channel subunit beta-2 (Rattus norvegicus) (P62483 whole entry, looked up): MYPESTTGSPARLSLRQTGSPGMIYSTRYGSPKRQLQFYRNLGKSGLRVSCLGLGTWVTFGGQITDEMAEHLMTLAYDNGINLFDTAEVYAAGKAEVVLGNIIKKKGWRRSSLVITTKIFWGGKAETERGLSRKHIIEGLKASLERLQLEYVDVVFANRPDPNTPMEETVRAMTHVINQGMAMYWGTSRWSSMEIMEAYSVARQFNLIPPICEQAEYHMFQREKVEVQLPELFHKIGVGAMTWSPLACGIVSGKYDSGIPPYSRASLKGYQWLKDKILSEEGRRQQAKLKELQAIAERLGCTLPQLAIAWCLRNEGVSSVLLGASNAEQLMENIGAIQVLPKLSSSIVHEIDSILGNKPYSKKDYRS

`CCCCC(=O)Nc1c(O)c2ccccc2[nH]c1=O`: the cell count in assay [1] amounted to 450. The inhibition in assay [1] was 1.5% (inactive); in assay [3], -155% (inactive); in assay [5], -8.95% (inactive); in assay [10], -4.89% (inactive); in assay [11], 2.04% (inactive); in assay [12], 1.03% (inactive). Besides, the inhibition of aggregation in assay [2] is -22.7% (inactive). Besides, the values for the nuclei count in assay [2] and in assay [3] were 104% and 137%, respectively. Further, the z-score in assay [4] (setting [13]) was -1.21; in assay [4] (setting [14]) it was 0.174; in assay [4] (setting [15]), 1.14. Besides, the fluorescence slope in assay [6] is -0.491 (inactive). Besides, the NADPH fluorescence slope in assay [7] was -0.000197 (inactive). Also, the slope in [8] is 0.00511 (inactive). Besides, the result in assay [9] was inactive.
`Cc1ccc(N(CC(O)CN2CCCC2)S(=O)(=O)c2ccc(C)cc2)cc1` (stereo not given): the cell count in assay [1] was determined as 415. Moreover, the inhibition in [1] is -5.4% (inactive); in assay [3] it was -210% (inactive); in assay [5], 13.2% (inactive); in assay [10], 7.07% (inactive); in assay [11], -14.3% (inactive); in [12], -1.97% (inactive). For the same molecule, the inhibition of aggregation in [2] is 8.3% (inactive). The nuclei count in assay [2] turned out to be 97.4%; in assay [3], 148%. For the same molecule, the z-score in [4] (setting [13]) is 1.32; in assay [4] (setting [14]) it was -1.19; in assay [4] (setting [15]), -0.796. In [6], the fluorescence slope is -0.388 (inactive). The NADPH fluorescence slope in assay [7] is -5e-05 (inactive). For the same molecule, in assay [8], the slope was 0.00478 (inactive). Further, the outcome in assay [9] was inactive.
Take `Oc1ccc(/C=C/c2cc(O)cc(O)c2)cc1`: the cell count in assay [1] stood at 597. For the same molecule, the inhibition is 2.2% (inactive) in [1]; -78% (inactive) in assay [3]; 14.6% (inactive) in [5]; 3.52% (inactive) and 10.8% (inactive) in [10]; -39.2% (inactive) in assay [11]; -231% (inactive) in assay [12]. The inhibition of aggregation in assay [2] is 6% (inactive). Also, the nuclei count in [2] was 98.6%; in [3] it was 118%. Further, the results for the z-score in assay [4] (setting [13]), in assay [4] (setting [14]) and in [4] (setting [15]) were -1.5, -0.867 and 1.21, respectively. Besides, the fluorescence slope in assay [6] is -0.411 (inactive). The NADPH fluorescence slope in assay [7] is -0.000101 (inactive). Moreover, in [8], the slope is 0.00434 (inactive). Further, the molecule was classed as inactive in [9].
Turning to `C1CCC(C(CC2CCCCN2)C2CCCCC2)CC1` (stereo not given), the cell count in assay [1] was 585. For the same molecule, the inhibition in assay [1] is 4.5% (inactive); in assay [3] it was 0.5% (inactive); in assay [5], 8% (inactive); in assay [10] it was 162% (active); in assay [11] it was 33.8% (inactive); in assay [12] it was 36.5% (inactive). In addition, in [2], the inhibition of aggregation was -15.7% (inactive). For the same molecule, the nuclei count in assay [2] stood at 101%; in [3], 138%. The z-score in [4] (setting [13]) was determined as 0.673; in [4] (setting [14]), 1.64; in assay [4] (setting [15]) it was 0.659. Also, in assay [6], the fluorescence slope is -0.498 (inactive). In addition, the NADPH fluorescence slope in assay [7] was -1.1e-05 (inactive). The slope in assay [8] is 0.0027 (inactive). Moreover, the molecule was classed as inactive in [9].
`Cc1nnc2n(Cc3ccccc3)c(=O)c3c4c(sc3n12)COC(C(C)C)C4` (stereo not given): the cell count in assay [1] was 511. The inhibition in assay [1] is 9.8% (inactive); in [3], -54.8% (inactive); in assay [5], -1.12% (inactive); in assay [10] it was 146% (active); in [11], 11.6% (inactive); in assay [12], 3.4% (inactive). For the same molecule, in assay [2], the inhibition of aggregation is 29.9% (inactive). Further, the nuclei count in assay [2] is 80.8%; in [3] it was 118%. Further, the z-score was 0.665 in [4] (setting [13]), -0.394 in assay [4] (setting [14]) and -1.52 in assay [4] (setting [15]). In assay [6], the fluorescence slope is -0.46 (inactive). Besides, the NADPH fluorescence slope in assay [7] is -0.000365 (inactive). In [8], the slope is 0.00653 (inactive). Also, the result in assay [9] was inactive.

By inhibition is commonly meant the drop in the measured response relative to a control, in per cent.
